Bioassay records as filed in PubChem.
Only a selection was taken, and hits are over-represented in it overall.
TTR transcr act: increases transthyretin transcription. SH-SY5Y TTR promoter Gaussia luciferase, luminescence; 100% = recombinant luciferase protein wells. AID 1117267. activation, % at 16.7 µM. hit rate 1.3% among 92,000;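 active = activation above the mean of all tested compounds plus 3 SD, cut at about 9.5% in these data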;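 note: cells exposed to compounds for one day before reading; 0% = median of all test compound wells on the plate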
HuH7 TTR inh: decreases TTR transcription in HuH7 cells in activator counter-screen | HuH7 TTR promoter-Gaussia luciferase reporter, luminescence | inhibition, % at 16.7 µM | hit rate 4% among 1,100 | shares compounds with TTR transcr act;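 active = average inhibition above the solvent-only control wells' mean plus 3 SD, cut at about 15% in these data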;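 note: 0% = cells with DMSO only and 100% = cells with inhibitor control FD; inhibitors lower well luminescence so higher value means more inhibition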
TTR act confirm: human TTR transcription activation, confirmation. shares compounds with TTR transcr act. SHSY5Y TTR promoter Gaussia luciferase, luminescence; 100% = purified Lucia enzyme wells, no cells. activation, % at 16.7 µM. 1,100 tested, under 10 active. AID 1117280;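 active = mean activation above a set limit taken from the earlier primary screen, cut at about 11% in these data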;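 note: 0% = DMSO-treated cells and 100% = recombinant Lucia luciferase without cells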
Active calls of the source: *.

SMILES	TTR transcr act	others
CC1(C(=O)NS(=O)(=O)c2ccc(Cl)s2)CCN1C(=O)c1ccc(C2CCCCC2)cc1 (configuration not stated)	-2
COCCN(CCOC)Cc1cc(=O)oc2cc(OC)ccc12	2
CCC(=O)Nc1cccc(-c2csc(-c3ccccc3)n2)c1	-1
CC1=CC(=O)N(c2cccc3c(N4C(=O)C=C(C)C4=O)cccc23)C1=O	2
COc1cc(C(=O)NCCCn2ccnc2)cc(OC)c1OC	-1
O=S(=O)(Nc1cc(S(=O)(=O)N2CCOCC2)ccc1NCC1CCCO1)c1ccccc1 (configuration not stated)	1
CCOC(=O)c1cc(-c2ccccc2)n(CC(=O)O)c1C	11*	HuH7 TTR inh=-15;TTR act confirm=0
CCOC(=O)Cn1cc(Cl)c(=O)c(Cl)c1	-2
CC(C)NC(=O)C1(N2C(=O)c3ccccc3C2=O)CCCC1	-1
COc1ccc(S(=O)(=O)N2CCOCC2)cc1C(=O)Nc1cccc(C(=O)NC2CC2)c1	13*	HuH7 TTR inh=-8;TTR act confirm=2
CC1(C)OC2OC(COC(=O)c3ccc([N+](=O)[O-])cc3)C3OC(C)(C)OC3C2O1 (configuration not stated)	0
O=C(N/C(=C/c1cccnc1)C(=O)N1CCOCC1)c1ccccc1F	20*	HuH7 TTR inh=-3;TTR act confirm=-1
CCOC(=O)C1=C(C)NC(=S)NC1c1ccc(OC(=O)c2ccco2)cc1 (configuration not stated)	-1
C[C@@H]1COC(=O)[C@H](CC(=O)OC(C)(C)C)C/C=C\C[C@@H](CC(=O)N(CCO)Cc2ccccc2)C(=O)N1	-3
CC(CCCCCCCCC(=O)O)N(CCO)C(=O)OC(C)(C)C (configuration not stated)	10*	HuH7 TTR inh=-5;TTR act confirm=0
Cc1ccc(CNC(=O)c2cccnc2)cc1	1
CC(C)(C)c1ccc(C(=O)Nc2ccc(C(=O)N3CCOCC3)cc2)cc1	0
COC(=O)C1CCN(C2CN(C3CCCCC3)S(=O)(=O)C2)CC1 (configuration not stated)	-1
C[C@@H]1CCCCO[C@@H](CN(C)S(=O)(=O)c2ccc(F)cc2)[C@@H](C)CN([C@H](C)CO)C(=O)c2cc(N(C)C)ccc2O1	-1
O=C(CC1SC(=O)NC1=O)Nc1ccc(Cl)cc1 (configuration not stated)	12*	HuH7 TTR inh=7;TTR act confirm=0
O=C(NCCNS(=O)(=O)c1ccc(C(F)(F)F)cc1)N1CCOCC1	12*	HuH7 TTR inh=-6;TTR act confirm=0
O=C(COC(=O)c1cc2ccccc2cc1O)NC(=O)NCc1ccco1	-1
CCCCCCCCCCCCC(=O)CCCCC(=O)O	-1
CCOC(=O)C(=O)Nc1ccccc1C(=O)NC(C)C	0
COc1cc2c(cc1OC)C1=NC(=O)CN1C(SCc1ccc(C)cc1)=N2	-2
SMILES	TTR transcr act	others
CCc1ccc(S(=O)(=O)n2c(C)nc3ccccc32)cc1	3
Cc1ccc(NC(=O)c2ncn(CCCNCCCN3CCCC3=O)n2)cc1C	-1
CCc1ccccc1NC(=O)C1CCCN1S(=O)(=O)c1ccc(-c2ccc(=O)[nH]n2)s1 (configuration not stated)	1
COc1ccc(-n2c(=S)[nH]c(=O)c3cccnc32)cc1	0
CC1CCN(C(=O)CSc2nnc(-c3cccs3)o2)CC1	-1
CC1CN(c2ccc(Oc3ccccc3)cc2)c2nc3c(c(=O)n(CC(N)=O)c(=O)n3C)n2C1 (configuration not stated)	6
O=C(O)Cc1csc2ccccc12	12*	HuH7 TTR inh=-10;TTR act confirm=1
CC(C)(C)[C@H]1C=C(C(=O)Nc2ccccc2)O[C@@H](OCCCCO)C1	0
C=CCOc1ccc(C[C@H](N)C(=O)NC[C@H]2O[C@@H](n3cc(C)c(=O)[nH]c3=O)C[C@@H]2O)cc1	2
O=C(Nc1cnns1)Oc1ccccc1	-1
COc1ccc(Cl)cc1NC(=O)c1cc(-c2ccccc2)on1	12*	HuH7 TTR inh=11;TTR act confirm=0
CC(=O)C1CCC2C3CCC4CC(=O)CCC4(C)C3C(O)CC12C (configuration not stated)	10*	HuH7 TTR inh=-1;TTR act confirm=-1
O=C(NCc1ccccn1)c1ccccc1OCc1ccccc1Cl	-1
Cc1nn2c(-c3ccccc3)c(-c3ccccc3)nc2[nH]c1=O	-1
COc1ccccc1CNC(=O)C[C@@H]1C[C@H]2c3cc(NC(=O)c4ccc5c(c4)OCO5)ccc3O[C@H]2[C@@H](CO)O1	-1
CCOc1ccc(N(CC(=O)Nc2cc(OC)cc(OC)c2)S(=O)(=O)c2c(C)[nH]c(=O)[nH]c2=O)cc1	-1
CC1CCN(C(=O)COC(=O)c2cccs2)CC1	1
CCOC(=O)C1=C(c2ccccc2)NC(=O)NC1c1ccc(N(C)C)cc1 (configuration not stated)	14*	HuH7 TTR inh=-7;TTR act confirm=1
O=S(=O)(Cc1ccc(Cl)cc1)NCc1cccnc1	-2
CN(Nc1cccc(Cl)c1)c1cccc(Cl)c1	11*	HuH7 TTR inh=-20;TTR act confirm=0
COc1cccc(CNc2nnnn2C)c1	1
CCCCCCCN1CCC(=O)N([C@H](CO)CC(C)C)CC1	1
COc1ccc(-n2nc(C(=O)NCC(=O)NCCCN3CCN(C)CC3)c3ccccc3c2=O)cc1	-1
Cc1ccnc2nc(C(=O)OCC(=O)NCCc3ccc(Cl)cc3)nn12	1
O=C1N(c2ccccc2)C(c2ccccc2)C12CCCCC2 (configuration not stated)	-3
SMILES	TTR transcr act	others
O=C(NCCc1nc2ccccc2n1C/C=C/c1ccccc1)C1CCCCC1	-1
Cc1cc(NC(=O)CSCC(=O)N(C)Cc2ccc(F)cc2)no1	13*	HuH7 TTR inh=-11;TTR act confirm=-1
CCCn1c(SCC(=O)N2CCc3ccccc32)nnc1-c1ccco1	-2
NC(=O)c1nsc(C(=O)N(CC(=O)NC2CCCC2)c2ccc(F)c(Cl)c2)c1N	17*	HuH7 TTR inh=-26;TTR act confirm=0
Cc1nn(CC(=O)N(CC(C)C)C2CCS(=O)(=O)C2)c(C)c1[N+](=O)[O-] (configuration not stated)	13*	HuH7 TTR inh=-15;TTR act confirm=-1
Cc1ccccc1OCCn1c(=S)[nH]c2ccccc21	-1
COCCN1CCN(C(=O)c2cc(COc3ccc(F)c(F)c3)on2)CC1	-1
CCCCc1ccc(NC(=S)N2CCN(C)CC2)cc1	7
COC(=O)[C@H](CCSC)NC(=O)NCCc1ccc(F)cc1	1
C[C@H](CO)N1C[C@H](C)[C@@H](CN(C)S(=O)(=O)c2ccccc2)OCc2cn(nn2)CCCC1=O	-2
CCc1cccc(NC(=O)CN2C(=O)NC3(CCCCCCC3)C2=O)c1	3
